“And” between values parts separate entries of the source, which are not always exact repeats. Identical values can stand only once. The panel holds about 83,000 compounds, 20% with a hit somewhere; the sample as a whole holds those more often.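 Each cell line was grown in a 96-well plate and treated with one concentration of compound for 48 hours. Values below 10 were considered active.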 The source made the active and inactive calls.
Columns and labels:
Assay in all cases: NCI-60 one-dose screen, 48 h (100 = growth as untreated, 0 = no growth, -100 = all killed)
Conditions in all cases: 10 µM unless noted
[1] = test system: SK-MEL-2 melanoma
[2] = test system: EKVX NSCLC
[3] = test system: SN12C renal
[4] = test system: TK-10 renal
[5] = test system: ACHN renal
[6] = test system: CAKI-1 renal
[7] = test system: HL-60(TB) leukemia
[8] = test system: A498 renal
[9] = test system: CCRF-CEM leukemia
[10] = test system: UO-31 renal

Row | SMILES | growth [1] | growth [2] | growth [3] | growth [4] | growth [5] | growth [6] | growth [7] | growth [8] | growth [9] | growth [10]
1 | O=C(O)C(F)F | 120% (inactive) | 101% (inactive) | 104% (inactive) | 97.7% (inactive) | 116% (inactive) | 102% (inactive) | 96% (inactive) | – | – | –
2 | O=C(Cc1ccccc1)NC(O)C(Cl)(Cl)Cl (stereo not drawn) | 105% (inactive) | 124% (inactive) | 99.3% (inactive) | – | 120% (inactive) | 108% (inactive) | 101% (inactive) | 104% (inactive) | 106% (inactive) | –
3 | O=[N+]([O-])c1ccc(CI)cc1 | – | – | 60% (inactive) | 112% (inactive) | 65.5% (inactive) | 54.5% (inactive) | 64.4% (inactive) | 95.7% (inactive) | 21.5% (inactive) | 91.9% (inactive)
4 | O=C1C=CC(=O)N1CO | – | – | – | – | – | – | -11.7% (active) | – | – | –
5 | Cc1cc(N)ccc1N | 104% (inactive) | – | 95.7% (inactive) | – | 97% (inactive) | 97.9% (inactive) | 100% (inactive) | 79.2% (inactive) | 69.3% (inactive) | 88.7% (inactive)
6 | CCOC(=O)C1=C(C)/C(=C\c2[nH]c(C)c(C(=O)OCC)c2C)N=C1C | – | – | – | – | – | – | 41.6% (inactive) | – | – | –
7 | Cc1cc[n+](CCc2ccccc2)cc1 | – | – | 102% (inactive) and 105% (inactive) | 91.8% (inactive) and 106% (inactive) | 103% (inactive) | 97% (inactive) and 98.7% (inactive) | 97.8% (inactive) and 95.8% (inactive) | 83.9% (inactive) and 93.6% (inactive) | 101% (inactive) | –
8 | CNC(=O)O/N=C(\SC)C(=O)N(C)C | – | 112% (inactive) | 104% (inactive) | 103% (inactive) | 101% (inactive) | 107% (inactive) | 88.9% (inactive) | 95.8% (inactive) | – | 93.1% (inactive)
9 | CC1=C(C)C(=O)O[C@@H]([C@](C)(O)[C@]2(O)CC[C@@]3(O)[C@@H]4C[C@H]5O[C@]56CC=CC(=O)[C@]6(C)[C@H]4CC[C@]23C)C1 | -24.6% (active) | – | 3.65% (active) | – | – | -49% (active) | -36.9% (active) | -59.9% (active) | -8.66% (active) | -24.3% (active)
10 | COc1ccc(N)cc1N | – | 107% (inactive) | 101% (inactive) | 148% (inactive) | 101% (inactive) | 101% (inactive) | 128% (inactive) | – | – | 70.8% (inactive)
11 | CCOC(=O)c1c(SC)nc(-c2ccc(Cl)cc2)sc1=N | – | – | – | 6.59% [100 µM] (active) and 15.8% [100 µM] (inactive) | – | – | – | – | – | –
12 | O=C1c2ccccc2C(=O)N1N1CC1c1ccccc1 (stereo not drawn) | – | – | 104% (inactive) | 107% (inactive) | – | 95.7% (inactive) | 102% (inactive) | 104% (inactive) | 94.7% (inactive) | 91.3% (inactive)
13 | O=C1CCCCC1CN1CCCCC1 (stereo not drawn) | – | 104% (inactive) | 99.9% (inactive) | – | 102% (inactive) | 102% (inactive) | 93.4% (inactive) | 96.6% (inactive) | 98.7% (inactive) | 88.7% (inactive)
